The nature of assay [1]: APR_HepG2_CellLoss_72hr: Apredica 72-hour HepG2 Assay for Cell Loss (AID 2282915). The following applies: high-content imaging. A digest of the protocol: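 HepG2 cells exposed 72 h to compound at 0.39–200 uM (10 concentrations, duplicate) in 0.5% DMSO. Fixed with 3.7% formaldehyde and Hoechst 33342-stained. Imaged at 20x; nuclear count gives cell number, fitted bidirectionally versus DMSO.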

Assay [2] is described as follows: APR_HepG2_P-H2AX_72hr: Apredica 72-hour HepG2 Assay for H2AX Phosphorylation (AID 2282916).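 Also: phospho-histone H2A.x immunostain intensity per cell marking DNA damage.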 The following applies: imaging, actives raise or lower the signal. A digest of the protocol: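 Readout: phospho-H2A.x immunofluorescence (FITC secondary) plus Hoechst nuclear stain, high-content imaging at 20x, six fields/well. HepG2, 72 hr compound exposure, 0.39–200 uM, final DMSO 0.5% v/v. Gain or loss fitted relative to DMSO baseline.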

A short description of assay [3]: APR_HepG2_MitoticArrest_72hr: Apredica 72-hour HepG2 Assay for Mitotic Arrest (AID 2282918). The following applies: high-content imaging, actives raise or lower the signal. A digest of the protocol: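 Using high-content imaging of fixed HepG2 cells, phospho-histone H3 signal was measured following a 72 hr incubation with ten-point compound dilutions up to 200 uM. DMSO served as the negative control and baseline for bidirectional curve fitting.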

Assay [4] in a line: APR_HepG2_P-H2AX_24hr: Apredica 24-hour HepG2 Assay for H2AX Phosphorylation (AID 2282920). The following applies: high-content imaging, actives raise or lower the signal. A digest of the protocol: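 Human HepG2 liver cells, treated 24 hr with test chemicals (0.39–200 uM, final DMSO 0.5% v/v), are fixed and co-stained for phospho-H2A.x and c-Jun with Hoechst. Imaged intensity is fitted in both directions against DMSO controls.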

A short description of assay [5]: APR_HepG2_StressKinase_72hr: Apredica 72-hour HepG2 Assay for Stress Kinase (AID 2282921). The following applies: HepG2 stress kinase (phospho-c-Jun) imaging, actives raise or lower the signal. An outline of the steps:
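Phospho-c-Jun immunofluorescence measured by high-content imaging at 20x, six fields per well; bidirectional curve fitting against DMSO as baseline. Dosing: 0.39–200 uM, 72 h, 0.5% DMSO final.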

Assay [6] is described as follows: APR_HepG2_MitoMass_72hr: Apredica 72-hour HepG2 Assay for Mitochondrial Mass (AID 2282924).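 Also: MitoTracker Red CMXRos stain intensity per cell imaged as mitochondrial mass.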 The conditions noted are these: high-content imaging, actives raise or lower the signal. A digest of the protocol: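 Read-out: MitoTracker Red fluorescence intensity from automated imaging (20x, six fields per well) in human HepG2 liver cells. Dosing ran 72 hr, 0.39–200 uM, 0.5% DMSO; bidirectional curve fitting versus DMSO baseline.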

Assay [7] can be described thus: ATG_CRE_CIS: Attagene CIS-FACTORIAL HepG2 Assay for human cAMP Responsive Element (CRE) binding protein 3 (AID 2282926). The following applies: HepG2 CRE cis-reporter, Attagene multiplexed mRNA; actives raise or lower the signal. A digest of the protocol:
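Liver-derived HepG2, transfected with a CRE-containing reporter panel, exposed 24 h; transcript levels sized and quantified by capillary electrophoresis of labelled amplicons; signal changes either way referenced to vehicle.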

A short description of assay [8]: ATG_CMV_CIS: Attagene CIS-FACTORIAL HepG2 Assay for human CMV (Internal Marker) (AID 2282928).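 Also: endpoint acts as a background internal control marker rather than a target.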 The conditions noted are these: HepG2 CMV promoter reporter, transcription factor profiling; actives raise or lower the signal. A digest of the protocol: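 Bidirectional fits against DMSO are applied to reporter mRNA, read by RT-PCR with capillary electrophoresis, from HepG2 cells exposed 24 h. The endpoint serves as an internal CMV background marker within the cis-factorial reporter panel.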

A short description of assay [9]: ATG_DR4_LXR_CIS: Attagene CIS-FACTORIAL HepG2 Assay for human Liver X Receptor (LXR), DR4 submotif (AID 2282929). The following applies: HepG2 Attagene DR4 cis-reporter, mRNA transcription; actives raise or lower the signal. A digest of the protocol:
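HepG2, transient MRTU transfection, cis-element (DR4) promoter; 24 h compound exposure; total RNA → oligo(dT) RT → PCR → 6-FAM primer extension → HpaI cut → CE. Gain/loss vs DMSO, bidirectional fit.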

In assay [10] the target is Aryl hydrocarbon receptor (Homo sapiens) (UniProt P35869). Nature of the assay: ATG_Ahr_CIS: Attagene CIS-FACTORIAL HepG2 Assay for human Aryl Hydrocarbon Receptor (Ahr) (AID 2282930). The conditions noted are these: HepG2 AhR cis-factorial reporter transcription; actives raise or lower the signal. An outline of the steps:
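HepG2 cells transiently transfected with cis-element-driven multiplexed reporter units; endogenous AhR activity read as reporter mRNA 24 h after dosing, via RT-PCR, 6-FAM labelling, HpaI digestion and capillary electrophoresis. Bidirectional fit relative to DMSO.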

A short description of assay [11]: ATG_AP_1_CIS: Attagene CIS-FACTORIAL HepG2 Assay for human Activator Protein 1 (AP-1) (AID 2282931). The following applies: HepG2 Attagene cis-factorial AP-1 reporter mRNA; actives raise or lower the signal. An outline of the steps:
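Transient MRTU transfection of HepG2 → 24 h chemical treatment → RNA isolation, RT-PCR, 6-FAM labelling, HpaI digest → capillary electrophoresis. Fit: bidirectional, DMSO negative control.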

Assay [12] is described as follows: ATG_BRE_CIS: Attagene CIS-FACTORIAL HepG2 Assay for human Bone Morphogenetic Protein (BMP) Response Element (BRE) (AID 2282933). The conditions noted are these: HepG2 BMP response element reporter, Attagene transcription factor profiling; actives raise or lower the signal. A digest of the protocol:
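A HepG2 multiplex reporter system measured inducible reporter mRNA 24 h post-dosing. Detection: RT-PCR, 6-FAM primer extension, HpaI digestion, capillary electrophoresis. Activity fitted bidirectionally relative to DMSO.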

The target in assay [13] is Retinoic acid receptor alpha (Homo sapiens) (UniProt P10276). Nature of the assay: ATG_DR5_RAR_CIS: Attagene CIS-FACTORIAL HepG2 Assay for human Retinoic Acid Receptor Alpha (RARE), DR5 submotif (AID 2282934). The following applies: HepG2 Attagene cis-factorial RARE DR5 reporter, mRNA; actives raise or lower the signal. An outline of the steps: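 HepG2 cells transiently transfected with multiplexed reporter units; DR5 cis-element drives reporter through endogenous transcription factors. After 24 h dosing, reporter mRNA quantified by RT-PCR, fluorescent labeling, HpaI digestion and capillary electrophoresis; bidirectional fitting versus DMSO.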
Chain of Retinoic acid receptor alpha (Homo sapiens) (P10276 whole entry, looked up): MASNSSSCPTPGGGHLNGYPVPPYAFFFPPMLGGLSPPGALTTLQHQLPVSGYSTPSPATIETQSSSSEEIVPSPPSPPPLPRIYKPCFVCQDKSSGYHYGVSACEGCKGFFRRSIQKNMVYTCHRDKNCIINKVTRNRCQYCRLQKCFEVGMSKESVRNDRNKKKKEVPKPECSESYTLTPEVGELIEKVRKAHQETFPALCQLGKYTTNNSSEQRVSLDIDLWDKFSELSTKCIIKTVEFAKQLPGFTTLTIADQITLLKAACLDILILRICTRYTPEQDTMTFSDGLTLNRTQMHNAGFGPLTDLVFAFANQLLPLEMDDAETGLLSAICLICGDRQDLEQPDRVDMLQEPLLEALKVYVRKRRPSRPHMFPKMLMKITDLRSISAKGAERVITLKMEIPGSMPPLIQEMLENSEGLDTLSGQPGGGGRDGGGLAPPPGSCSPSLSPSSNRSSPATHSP

Assay [14] deals with CCAAT/enhancer-binding protein beta (Homo sapiens) (UniProt P17676). The assay can be described thus: ATG_C_EBP_CIS: Attagene CIS-FACTORIAL HepG2 Assay for human CCAAT/Enhancer Binding Protein (C/EBP) beta (AID 2282927). The following applies: HepG2 Attagene cis-factorial transcription factor reporter; actives raise or lower the signal. A digest of the protocol: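 HepG2 transiently transfected with multiplexed reporter units under cis-regulatory promoters reporting endogenous C/EBPb activity. After 24 h exposure, reporter mRNA assayed by RT-PCR, fluorescent labelling, HpaI digestion and capillary electrophoresis; bidirectional fitting versus DMSO.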
Chain of CCAAT/enhancer-binding protein beta (Homo sapiens) (P17676 whole entry, looked up): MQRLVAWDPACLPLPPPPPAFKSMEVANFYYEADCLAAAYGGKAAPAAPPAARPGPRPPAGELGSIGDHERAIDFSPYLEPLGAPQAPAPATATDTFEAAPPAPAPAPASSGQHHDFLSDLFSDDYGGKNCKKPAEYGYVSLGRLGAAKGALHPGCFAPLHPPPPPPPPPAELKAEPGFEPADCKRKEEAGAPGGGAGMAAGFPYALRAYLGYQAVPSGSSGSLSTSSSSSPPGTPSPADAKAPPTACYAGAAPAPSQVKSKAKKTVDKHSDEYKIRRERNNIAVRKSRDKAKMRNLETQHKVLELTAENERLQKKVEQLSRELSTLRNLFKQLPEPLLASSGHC

A short description of assay [15]: ATG_AP_2_CIS: Attagene CIS-FACTORIAL HepG2 Assay for human Activator Protein 2 (AP-2) (AID 2282932). The following applies: HepG2 AP-2 cis-reporter, Attagene transcription factor profiling; actives raise or lower the signal. An outline of the steps:
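Read-out: fluorescent reporter mRNA via RT-PCR and capillary electrophoresis, 24 h post-dose in transiently transfected HepG2. Endogenous factors drive cis-promoter reporters; gain or loss of signal fitted bidirectionally against DMSO.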

Assay [16] in a line: APR_HepG2_StressKinase_24hr: Apredica 24-hour HepG2 Assay for Stress Kinase (AID 2282922). The following applies: HepG2 stress kinase (phospho-c-Jun) imaging, actives raise or lower the signal. A digest of the protocol:
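Read-out: phospho-c-Jun immunofluorescence (Cy3 secondary) quantified by high-content imaging at 20x, nuclei defined by Hoechst 33342. Human HepG2 liver cells dosed 24 hr, 0.39–200 uM, DMSO 0.5% v/v; gain or loss of signal fitted relative to DMSO.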

Assay [17] in a line: APR_HepG2_p53Act_72hr: Apredica 72-hour HepG2 Assay for p53 Activation (AID 2282923).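 Also: average cellular p53 protein immunofluorescence intensity in HepG2 cells.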 The conditions noted are these: high-content imaging, actives raise or lower the signal. A digest of the protocol:
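Readout: p53 immunofluorescence quantified by automated high-content imaging at 20x, six fields per well, nuclei located via Hoechst. Dosing ran 72 hr over ten concentrations from 0.39 to 200 uM; bidirectional curve fitting against DMSO baseline.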

Assay [18] can be described thus: APR_HepG2_NuclearSize_72hr: Apredica 72-hour HepG2 Assay for Nuclear Size (AID 2282925). The conditions noted are these: high-content imaging, actives raise or lower the signal. A digest of the protocol: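 Read-out: nuclear diameter from Hoechst 33342 images (ArrayScan, 20x, six fields/well), via cell-cycle image analysis. HepG2 were dosed 0.39–200 uM for 72 hr in 0.5% DMSO. Bidirectional fit relative to DMSO.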

As usually defined, the AC50 is the concentration giving half of the maximal activity seen.

Activity calls are given as the source filed them. The calls were made as follows: active = hit-call score of the fitted dose curve at least 0.9, where 1 is the maximum; inactive = score below 0.9.

Chain of Aryl hydrocarbon receptor (Homo sapiens) (P35869 whole entry, looked up): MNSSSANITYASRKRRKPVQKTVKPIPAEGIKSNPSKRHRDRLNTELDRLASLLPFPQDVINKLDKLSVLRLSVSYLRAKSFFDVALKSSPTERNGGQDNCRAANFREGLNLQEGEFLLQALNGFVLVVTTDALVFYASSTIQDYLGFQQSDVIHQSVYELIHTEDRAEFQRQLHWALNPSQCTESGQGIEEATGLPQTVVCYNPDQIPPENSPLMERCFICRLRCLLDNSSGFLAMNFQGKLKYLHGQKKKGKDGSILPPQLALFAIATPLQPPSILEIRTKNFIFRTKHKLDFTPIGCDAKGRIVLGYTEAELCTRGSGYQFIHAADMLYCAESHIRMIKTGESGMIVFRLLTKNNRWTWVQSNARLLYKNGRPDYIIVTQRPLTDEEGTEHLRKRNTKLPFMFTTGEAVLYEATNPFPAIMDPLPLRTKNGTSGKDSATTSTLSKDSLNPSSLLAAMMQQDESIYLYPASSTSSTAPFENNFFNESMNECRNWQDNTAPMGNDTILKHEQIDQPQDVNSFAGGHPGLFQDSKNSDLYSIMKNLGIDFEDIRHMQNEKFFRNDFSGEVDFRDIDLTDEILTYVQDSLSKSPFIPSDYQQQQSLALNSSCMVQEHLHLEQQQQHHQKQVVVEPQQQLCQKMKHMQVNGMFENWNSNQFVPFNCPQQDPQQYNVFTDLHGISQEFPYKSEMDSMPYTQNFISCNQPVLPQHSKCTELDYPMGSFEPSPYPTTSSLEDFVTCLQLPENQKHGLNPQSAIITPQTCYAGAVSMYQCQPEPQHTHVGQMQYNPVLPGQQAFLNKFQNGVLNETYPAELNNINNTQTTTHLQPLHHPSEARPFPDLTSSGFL

Regarding `O=C(O)c1c(Cl)ccc2cc(Cl)cnc12`, the call in assay [1], in assay [2], in assay [3], in assay [4], in assay [5] and in assay [6] was inactive. Also, the result in [7], in assay [8], in assay [9], in assay [10], in assay [11] and in assay [12] was inactive. In addition, the outcome in assay [13] was inactive.

`COC(=O)NS(=O)(=O)c1ccc(N)cc1`: the compound was classed as inactive in assay [1], in assay [2], in assay [3], in assay [4], in assay [5] and in assay [6]. Besides, the compound was classed as inactive in assay [7], in [8], in [9], in [10], in assay [11] and in [15]. In addition, the result in assay [12] was inactive. Also, the AC50 in [14] is 13.2 µM (active).

For `COP(=S)(OC)SCn1nnc2ccccc2c1=O`, the AC50 was 100 µM (active) in [1], 18.8 µM (active) in assay [7], 76.6 µM (active) in assay [11] and 13.3 µM (active) in [12]. Besides, the outcome in assay [2], in assay [3], in [4], in assay [5], in assay [16] and in assay [6] was inactive. Besides, the compound was called inactive in assay [8], in [9], in assay [10] and in assay [13].

With `CCOc1nc(C(Cl)(Cl)Cl)ns1`, the outcome in assay [1], in assay [2], in assay [3], in [4], in [5] and in assay [16] was inactive. For the same compound, the outcome in assay [6], in [8], in [9], in [10], in assay [11] and in assay [13] was inactive. Also, the AC50 was 20.8 µM (active) in assay [7] and 24.6 µM (active) in assay [12].

For the compound `CO/N=C(/C1=NOCCO1)c1ccccc1Oc1ncnc(Oc2ccccc2Cl)c1F`, the AC50 in assay [1] was 6.52 µM (active); in assay [7], 0.858 µM (active); in assay [14] it was 0.794 µM (active); in assay [11], 0.481 µM (active); in assay [12] it was 0.918 µM (active). Besides, the outcome in [2], in [3], in assay [4], in assay [5], in [6] and in assay [8] was inactive. For the same compound, the compound was called inactive in assay [9] and in assay [15].

Consider `Clc1cccc(C(Cl)(Cl)Cl)n1`, for which the compound was called inactive in assay [1], in [2], in assay [3], in assay [4], in [5] and in [16]. In addition, the result in assay [17], in assay [6], in [18], in assay [7], in assay [14] and in assay [8] was inactive. The outcome in [9], in [10], in assay [11] and in assay [12] was inactive.

For the origin of these results see PubChem BioAssay (EPA / NIEHS).
